This is a sample that favours compounds with a hit; in the whole collection about 3.2% have one here.
Tau fibril ThT: blocks human tau fibril formation measured by thioflavin T; Potency, µM (top dose mostly 57.4 µM), usual class: inhibitors; AID 1460; actives 2.1% (n = 270,000); recombinant tau K18 P301L, heparin-induced fibrillization, ThT fluorescence; P10636; note: nearly all actives have a fitted effect of over 55% in size
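Fibril formation assay: tau K18 P301L at 15 uM with trace Alexa 594 label, heparin inducer 20 uM, pH 7 sodium acetate buffer, 37 C for 6 hr; endpoint ThT signal.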
Tau fluor cs: counter-screen for tau fibril formation inhibitors; actives 0.93% (n = 280,000); tau K18 P301L Alexa594 fluorescence, heparin fibrillization; Potency, µM (highest dose often 57.7 µM); note: nearly all actives have a fitted effect of over 55% in size
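Human tau K18 P301L (15 uM unlabeled, 0.24 uM Alexa 594-labeled) in 100 mM sodium acetate pH 7 with 20 uM heparin, 6 hr at 37 C. ThT 30 uM added, 1 hr ambient; Alexa 594 FP and total fluorescence read at 555/632 nm.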
CBFb-RUNX1 inh: CBF-beta/RUNX1 interaction disruption | Q01196+Q13951 | AlphaScreen CBFb-His/RUNX1-biotin binding, biochemical | Potency, µM (highest dose often 59.8 µM), most hits filed as inhibitors | 230,000 tested, under 10 active | AID 1477
Target sequence (Q01196 whole entry, looked up): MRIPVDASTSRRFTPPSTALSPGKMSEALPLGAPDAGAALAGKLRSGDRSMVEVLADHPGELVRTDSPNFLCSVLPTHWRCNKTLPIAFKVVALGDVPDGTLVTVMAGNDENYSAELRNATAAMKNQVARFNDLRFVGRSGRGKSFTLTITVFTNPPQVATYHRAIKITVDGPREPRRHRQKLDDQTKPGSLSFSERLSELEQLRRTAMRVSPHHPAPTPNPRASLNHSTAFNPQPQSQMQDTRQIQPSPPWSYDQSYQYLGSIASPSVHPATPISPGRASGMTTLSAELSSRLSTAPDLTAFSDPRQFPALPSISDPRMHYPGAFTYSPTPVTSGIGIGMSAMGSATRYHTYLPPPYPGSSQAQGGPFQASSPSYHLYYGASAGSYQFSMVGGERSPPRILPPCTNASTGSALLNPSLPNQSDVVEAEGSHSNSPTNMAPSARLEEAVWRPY
Target sequence (Q13951 whole entry, looked up): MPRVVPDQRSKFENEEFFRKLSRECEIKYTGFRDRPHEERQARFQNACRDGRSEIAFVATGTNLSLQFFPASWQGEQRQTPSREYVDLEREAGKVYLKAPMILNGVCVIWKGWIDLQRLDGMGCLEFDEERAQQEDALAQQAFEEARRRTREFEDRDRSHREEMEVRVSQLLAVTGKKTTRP
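Compounds were screened at multiple concentrations against a preformed CBF-beta(His)/RUNX1(biotin) complex (30 nM of each) for 15 min at room temperature, followed by 90 min with nickel and streptavidin beads and AlphaScreen reading.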
Lamin A splicing: LMNA splicing modulation | HeLa LMNA splicing GFP/RFP minigene ratio, 48 h | Potency, µM (series often up to 46.1 µM), hits mostly inhibitors | actives 0.01% (n = 200,000) | AID 1487; active = well fitted inhibition curve with a large enough effect in the signal ratio, with a control signal flat, not every such curve was filed as active; inconclusive = small, poorly fitted or top-dose-only effect, or effect the other way, or a change in a side signal; the % refers to the signal ratio
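Read-out is the ratio of GFP to DsRed2 object intensity, acquired by 488 nm laser-scanning cytometry on HeLa lamin A-EGFP minigene reporter cells. Compound incubation 48 hrs at 37 °C in Opti-MEM with 2% FBS; DMSO 0.5% final.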
KDM4E inh: JMJD2E (human) inhibition; B2RXH2; AID 2147; JMJD2E catalytic domain, FDH-coupled NADH fluorescence (FDH is formaldehyde dehydrogenase); Potency, µM (top dose mostly 57.1 µM), actives largely listed as inhibitors; actives 1.6% (n = 230,000); active = well fitted inhibition curve with a large enough effect, not every such curve was filed as active; inconclusive = small, poorly fitted or top-dose-only effect, or another doubt; inactive = no such curve, though single readings can be large or run the other way; note: nearly all actives have a fitted effect of over 50% in size
Tau fibril FP: inhibitors of human tau fibril formation. Potency, µM (doses to about 57.7 µM), usual class: inhibitors. actives 0.39% (n = 280,000). K18 P301L tau heparin fibrillization, Alexa594 FP, 6 h. P10636; note: nearly all actives have a fitted effect of over 55% in size
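Human K18 P301L fragment (15 uM unlabeled plus 0.24 uM Alexa 594-labeled) in 100 mM sodium acetate pH 7 with compound, aggregation induced by 20 uM heparin for 6 hr at 37 C. ThT (30 uM) added for 1 hr, then Alexa 594 FP read.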
Numbers stand for hits; n = inactive; u = inconclusive; x = no result shown; [ ] = remark or other dose. Unless noted, calls come from the whole dose curve; as a rule, active = well fitted curve in the direction sought with a large enough effect; inconclusive = small, poorly fitted or top-dose-only effect, or another doubt; inactive = no such curve, though single readings can be large; an effect the other way counts as inactive or inconclusive.

SMILES	Tau fibril ThT	Tau fluor cs	CBFb-RUNX1 inh	Lamin A splicing	KDM4E inh	Tau fibril FP
COc1ccc(/C=N/NC(=O)c2nn(-c3ccc(Cl)cc3)c(=O)c3c(N)scc23)cc1	10µM	u	u	n	u	u
O=C(c1ccc(N2CCCCC2)c([N+](=O)[O-])c1)N1CCOCC1	n	n	n	n	n	n
O=C(O)CC1S/C(=N\N=C/c2ccccc2)N(c2ccc(O)cc2)C1=O (stereo unspecified)	n	n	n	n	n	u
Cn1c2c(c(=O)n(C)c1=O)C(c1ccccc1[N+](=O)[O-])CC(=O)N2 (stereo unspecified)	n	n	x	x	x	n
CN(C)S(=O)(=O)c1ccc(C(=O)NCCSc2c(-c3ccc(Br)cc3)[nH]c3ccccc23)cc1	n	4.5µM[quencher]	x	x	x	u
CC1C/C(=C\c2cccnc2)C(=O)/C(=C/c2cccnc2)C1 (stereo unspecified)	7.1µM	n	n	u	n	u
COc1ccc(Br)cc1Cn1nnc(C(=O)Nc2cccc(SC)c2)c1N	n	u	x	x	x	u
O=C(/C=C/c1ccc(N2CCCCC2)c([N+](=O)[O-])c1)c1ccc(O)cc1	11µM	16µM[quencher]	u	u	n	u
CCCCCn1c(=N)c(S(=O)(=O)c2ccccc2)cc2c(=O)n3cccc(C)c3nc21	n	n	x	x	x	n
Cc1ccc(Cc2nc3ccccc3nc2SCC(=O)NCc2ccc(F)cc2)cc1	n	n	x	u	x	n
COc1ccc(Nc2nc(-c3cccc([N+](=O)[O-])c3)nc3ccccc23)c(OC)c1	n	u	n	n	n	u
Cc1cccc(CSc2nc3c(c(-c4cccs4)c2C#N)CN(C)CC3)c1	15.8µM	25.1µM[quencher]	n	u	n	n
Cc1nc2ccccc2c(=O)n1/N=C/c1ccccc1O	n	n	n	x	25µM	n
COc1ccc2nc(Nc3ccccc3)sc2c1	14µM	18µM[quencher]	n	x	n	n
Cc1cccc(C(=O)Nc2ccc3nc(SCC(=O)N4CCc5ccccc54)sc3c2)c1	u	u	x	n	x	u
Cc1ccccc1C(=O)Nc1nnc2n1CCS2	n	n	x	n	x	n
COc1ccc(OC)c(-c2c3cc(O)c(=O)cc-3oc3cc(O)c(O)cc23)c1	3.2µM	u	x	u	11µM	16µM
CN(C)c1ccc(/C=C2/C(=O)N(c3ccc([N+](=O)[O-])cc3)N=C2N2CCOCC2)cc1	16µM	u	n	n[0.0737 µM]	n	n
CCc1ccc(CNc2ccc(O)cc2)cc1	3.16µM	u	n	n	n	7.08µM
Cc1nnc(NC(=O)c2sc3nc(-c4cccs4)cc(C(F)(F)F)c3c2N)s1	12.6µM	n	n	n	u	n
CSc1cccc(NC(=O)C2CCCN(S(=O)(=O)c3ccc4c(c3)CCCN4C(C)=O)C2)c1 (stereo unspecified)	n	n	x	u	x	n
CC(C)CCSc1nnc2n(-c3ccccc3)c(=O)c3c4c(sc3n12)CC(C)CC4 (stereo unspecified)	n	n	x	x	x	n
Cc1ccc(CNC(=O)c2c(-c3ccc(F)cc3F)noc2C)o1	n	n	x	n	x	n
COc1ccc(Cl)cc1Nc1nc(-c2sc(NC(=O)c3ccccc3)nc2C)cs1	u	u	n	u	u	n
Cc1ccc(C(C)NC(=O)/C(C#N)=C\c2c(C)[nH]c3ccccc23)cc1 (stereo unspecified)	n	10µM[quencher]	n	u	n	25.1µM
SMILES	Tau fibril ThT	Tau fluor cs	CBFb-RUNX1 inh	Lamin A splicing	KDM4E inh	Tau fibril FP
Cc1ccc(C(=O)NCC(c2ccco2)S(=O)(=O)c2cccs2)cc1C (stereo unspecified)	n	n	x	n	x	n
CC[n+]1ccc(C)c2cc(P(=O)(c3ccccc3)c3ccccc3)ccc21	u	n	u	x	25µM	n
Cc1[nH]c2ccccc2c1/C=N/Nc1ccccn1	10µM	16µM[quencher]	u	u	25µM	n
CC(C)CNC(=O)NC(=O)COc1c(F)c(F)cc(F)c1F	u	16µM[quencher]	n	n	u	u
C/C(=N\Nc1nnc2c3ccccc3n(C)c2n1)c1ccc(C)o1	14µM	n	u	n	n	n
COc1ccc2nc(Nc3ccccc3OC)sc2c1	13µM	u	n	x	n	n
O=C(CSC(=S)N1CCCC1)c1cc(Br)cc(Br)c1O	u	n	n	u	u	n
CC[C@H](C)N	x	x	n	x	x	x
O=C(OC1CCCCC1)c1ccc2c(c1)C1C=CCC1C(C(=O)O)N2 (stereo unspecified)	u	n	x	n	n	n
CC(C)c1cccc2cc3c(nc12)-c1cccc(=O)n1C3	n	n	n	x	u	n
O=C(Oc1ccccc1)C1O[C@@H]1c1ccccc1 (stereo partly specified)	n	n	n	x	n	n
N#CCCN1CCCc2cc(N=Nc3ccc(C(F)(F)F)cc3)ccc21	3.5µM	8.9µM[quencher]	x	x	n	u
COC(=O)C1=C(CSc2nc3c(cc2C#N)CN(C)CC3)OC(N)=C(C#N)C1c1ccccc1F (stereo unspecified)	18µM	u	n	n	u	u
O=C(CN1C(=O)C2CCCCN2c2ccc(C(=O)N3CCCC3)cc21)NCc1ccccc1F (stereo unspecified)	n	n	x	n	x	n
Oc1ccc(CNc2ccccc2)c2cccnc12	u	n	u	u	8.9µM	n
COc1cccc(Cn2c(SCC(=O)N(C)c3ccccc3)nc3ccccc32)c1	u	n	x	n	x	n
C=C(C)C(=O)OC1(C(F)(F)F)Oc2cc(C)ccc2NC1=O (stereo unspecified)	16µM	n	n	u	n	u
CC1=CC(C)(C)Nc2ccc(C)cc21	u	n	u	n	14.1µM	n
CCOc1cc(/C=C2\NC(=S)N(c3c(C)n(C)n(-c4ccccc4)c3=O)C2=O)ccc1O	n	n	n	n	n	n
[O-][N+]1=c2ccc(Nc3ccccc3)cc2=NC12CCCCC2	7.08µM	u	u	u	u	u
Cc1cn(C2CC3OCC(NC(=O)C(Cc4ccccc4)NC(=O)OC(C)(C)C)C3O2)c(=O)[nH]c1=O (stereo unspecified)	x	x	n	x	x	x
Cc1ccc(S(=O)(=O)N/N=C/c2cnn(C)c2C)cc1	n	n	n	n	n	n
O=c1c(=Nc2ccccc2O)c(=O)c2ccccc12	10µM	n	n	n	n	u
CC(=O)c1ccc(N2CCC(c3cc(-c4ccc(Cl)cc4Cl)n[nH]3)CC2)c([N+](=O)[O-])c1	13µM	u	u	u	n	u
COc1cccc(NC(=O)Cc2ccccc2)c1	n	n	n	n	n	n
COc1ccc(OCCNc2cc(N3CCOCC3)ccc2[N+](=O)[O-])cc1	5.01µM	u	u	n	n	n
CCOC(=O)CNS(=O)(=O)c1ccc(F)cc1Br	x	x	n	x	x	x
CCc1ccc(NC(=O)Cn2ccn(-c3ccc(OC)cc3)c(=O)c2=O)cc1	n	n	x	n	x	n
